Test results: PubChem BioAssay (NCI)
Compounds without any hit were thinned out: in the full panel of roughly 83,000, 20% have a hit.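 Interpretation: 100, growth as untreated; towards 0, rising growth inhibition; 0, no net growth; 0 to -100, cell death. Compounds scoring below 10 were considered active.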 Unmarked numbers belong to inactive results. Active and inactive are the calls of the source.

Assays:
Assay in all cases: NCI-60 one-dose screen, 48 h (100 = growth as untreated, 0 = no growth, -100 = all killed)
Conditions in all cases: 10 µM unless noted
[1] = system: HCT-15 colon
[2] = system: HT29 colon
[3] = system: SNB-75 CNS
[4] = system: SNB-19 CNS
[5] = system: U251 CNS
[6] = system: PC-3 prostate
[7] = system: SK-MEL-5 melanoma
[8] = system: UACC-62 melanoma
[9] = system: LOX IMVI melanoma
[10] = system: SK-MEL-28 melanoma
[11] = system: SK-MEL-2 melanoma
[12] = system: EKVX NSCLC
[13] = system: SN12C renal
[14] = system: UO-31 renal
[15] = system: TK-10 renal
[16] = system: ACHN renal
[17] = system: CAKI-1 renal
[18] = system: A498 renal
[19] = system: CCRF-CEM leukemia
[20] = system: MOLT-4 leukemia

Row | SMILES | growth [1] | growth [2] | growth [3] | growth [4] | growth [5] | growth [6] | growth [7] | growth [8] | growth [9] | growth [10] | growth [11] | growth [12] | growth [13] | growth [14] | growth [15] | growth [16] | growth [17] | growth [18] | growth [19] | growth [20]
1 | N#C/C(=C\c1cccc2cnccc12)n1nnc2cccc(F)c21 | 10.2% | 27.5% | -5.04% (active) | 80.7% | 78.9% | 48.7% | 58.7% | 36.5% | 14.9% | 37.1% | 52.8% | 24.9% | 17.7% | 41.4% | 34.4% | 16.9% | 41.5% | 67.7% | 17.6% | 26.2%
2 | CC1CN(C2CCCCC2)C(=S)N(c2ccccc2)C1=O (stereo not given) | 103% | 111% | 92.1% | 101% | 105% | 90.1% | 104% | 105% | 105% | 114% | 122% | 101% | 111% | 97.7% | 116% | 110% | 97.9% | 95.4% | 93.8% | 70.4%
3 | COc1ccc(CNC(=O)C(=O)[C@H](Cc2ccccc2)NC(=O)c2[nH]c3ccccc3c(=O)c2C)cc1 | 103% | 108% | 87.4% | 100% | 100% | 95.1% | 100% | 95.6% | 102% | 103% | 109% | 95.5% | 86.6% | 97.4% | 98.8% | 100% | 94.4% | 100% | 110% | 97.7%
4 | CCN(CC)CCNc1nc2ccccc2c2c(=O)c3cc(Cl)ccc3sc12 | 39.8% | 18.3% | 29.6% | 69.5% | 39.7% | 56.7% | 74.4% | 65.4% | -58.8% (active) | 98.1% | 89% | 74.9% | 66.7% | 43.7% | 80.1% | 47.6% | 22.6% | -7.91% (active) | 7.05% (active) | 25.1%
5 | C=C1CC[C@H](C(C)C)[C@@H]2[C@H]1[C@H]1CC(=C)[C@@H](O)CC[C@@](C)(O)[C@@H]2O1 | 107% | 101% | 88.1% | 91.5% | 106% | 89.9% | 100% | 92.8% | 93.8% | 105% | 80.9% | 98.1% | 109% | 82.6% | 103% | 95.8% | 95.1% | 89.3% | 94% | 119%
6 | CSc1nc2ccc(C)cc2cc1/C=N/O | 86.7% | 93.1% | 59.2% | 95.7% | 78.6% | 79% | 90% | 77% | 91.9% | 101% | 74.7% | 67.8% | 91.9% | 66.4% | 101% | 82.8% | 80.4% | 85.2% | 105% | 83%
7 | O=c1c2cc(F)ccc2sc2c(N3CCCCC3)nc3ccccc3c12 | 103% | 98% | 90.2% | 101% | 94.1% | 98.1% | 97.8% | 96.1% | 97.1% | 109% | 115% | 103% | 99.1% | 78.8% | 109% | 102% | 101% | 64.6% | 110% | 111%
8 | Cc1ccc(-c2nc(N3CCN(C(=O)c4ccc(OC(F)(F)F)cc4)CC3)c3ccccc3n2)cc1 | 72.8% | 88.9% | 76.2% | 88.4% | 86.1% | 63.9% | 81.5% | 75.4% | 89.4% | 101% | 102% | 88.5% | 90.5% | 53.7% | 90.6% | 89.5% | 69.8% | 63.7% | 75.3% | 56.8%
9 | CNc1nc2c(s1)C(c1cccc(F)c1)CC(=O)N2 (stereo not given) | 104% | 104% | 76.8% | 92.8% | 94.6% | 98.5% | 101% | 92.3% | 98.4% | 103% | 100% | 103% | 95.2% | 84.6% | 105% | 88.4% | 87.6% | 69% | 104% | 103%
10 | Cc1ccc(C(=O)N/N=C/c2cccc([N+](=O)[O-])c2)cn1 | 109% | 114% | 94.2% | 98.5% | 107% | 95.4% | 98.9% | 98.1% | 105% | 103% | 111% | 104% | 105% | 76.6% | 118% | 107% | 87.1% | 84.9% | 96.7% | 92.1%
11 | c1ccc(Cc2nn3cc(-c4ccccc4)nc3s2)cc1 | 95.1% | 94.9% | 102% | 103% | 107% | 93.7% | 101% | 82.6% | 86.2% | 109% | 97% | 95.9% | 103% | 95.4% | 89.5% | 106% | 98.7% | 96.5% | 102% | 93.9%
12 | O=C(CS(=O)c1oc(-c2cccs2)nc1S(=O)(=O)c1ccc(Br)cc1)c1ccccc1 (stereo not given) | 101% | 102% | 79.9% | 86.9% | 88.2% | 85.5% | 97.7% | 88.4% | 104% | 105% | 89.3% | 111% | 96.2% | 80.3% | 104% | 94.1% | 90.9% | 49.1% | 94.1% | 94.2%
13 | CCOC(=O)c1c(C)nc2c(c1N)CC(=O)N2Cc1ccc(F)cc1 | 95.9% | 90% | 95% | 97.1% | 91.2% | 80% | 92.9% | 90.1% | 93.5% | 111% | 92.6% | 94.9% | 93.2% | 88.6% | 97.3% | 95.7% | 92.9% | 64.1% | 85.3% | 85%
14 | COc1ccc(-c2nn(C(=O)c3cc(OC)c(OC)c(OC)c3)c3cc(N)ccc23)cc1 | 4.67% (active) | 0.136% (active) | 39.6% | 34% | 12.3% | 25.8% | -15.8% (active) | 42.5% | 26.3% | 45.1% | 55.8% | 30.8% | 22.9% | 23.7% | 60.8% | 11.4% | 46.2% | -8.28% (active) | 17% | 13.7%
15 | Cc1cc2nc3ccc(N=Nc4ccc(N(C)C)cc4)cc3n(-c3ccccc3)c-2cc1=N | -77.2% (active) | -67% (active) | -84% (active) | -93.7% (active) | -69.4% (active) | -72.3% (active) | -95.3% (active) | -76.7% (active) | -66.5% (active) | -96.6% (active) | -94.6% (active) | -94.6% (active) | -52.8% (active) | -91.2% (active) | -82.2% (active) | -92% (active) | -96.5% (active) | -46.9% (active) | -47.3% (active) | 0.81% (active)
16 | CCCCCCCCCCCCCCCCCCOc1ccc(CC(=O)OCC[N+](C)(C)C)cc1 | 102% | 94.5% | 113% | 90.7% | 92.2% | 96.9% | 103% | 97.4% | 91.1% | 103% | 115% | 101% | 94.1% | 101% | 93.8% | 99.9% | 90.4% | 119% | 102% | 2.06% (active)
